These results are taken from PubChem BioAssay (NCATS).

“And” between values parts separate entries of the source, which are not always exact repeats. Identical values can stand only once. Records with an inconclusive call do not appear. Some structures have more than one record in an assay (separate samples or runs), and their calls can disagree. The source made the active and inactive calls. Unless noted, calls follow the shape of the dose curve; as a rule, active = well fitted curve in the direction sought with a large enough effect; inconclusive = small, poorly fitted or top-dose-only effect, or another doubt; inactive = no such curve, though single readings can be large; an effect the other way counts as inactive or inconclusive.

In assay [1] the target is Cytochrome P450 1A2 (Homo sapiens) (UniProt P05177). Description: p450-cyp1a2 (AID 410; calls by dose curve; also: potency is read from the fitted curve at half-maximal effect;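 as to activity change, negative = inhibition: -100% = full effect of reference inhibitor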). The method, boiled down:
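Human CYP1A2 (20nM) demethylated Luciferin-ME at its Km (100uM) in 100mM KPO4. After 10 min compound preincubation, NADPH regeneration ran the reaction 60 min at room temperature. Luciferin was read by luminescence, normalized to 57 uM furafylline.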

Assay [2] concerns the target Glucocorticoid receptor (Homo sapiens) (UniProt P04150). Kind of assay: GR-GFP Redistribution (AID 450;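 active = compounds whose dose series gives a full or clear partial fitted curve of increased nuclear translocation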; also: potency is read from the fitted curve at half-maximal effect). Conditions: U2OS GR-GFP nuclear translocation, laser cytometry, 2 h.
The target is the same in assay [3]. Kind of assay: GR-EFC Redistribution (AID 451; calls by dose curve; also: potency is read from the fitted curve at half-maximal effect). The following applies: CHO-K1 GR-EFC translocation, beta-gal luminescence, 2 h. The method, boiled down:
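CHO-K1 cells stably expressing nuclear-localized β-gal enzyme acceptor and GR fused C-terminally to the enzyme donor fragment; ligand-driven nuclear translocation restores β-gal by complementation. Compounds titrated up to 46 uM final, 2 h at 37 °C; luminescence read.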

In assay [4] the target is Mitogen-activated protein kinase 10 (Mus musculus) (UniProt Q61831). Kind of assay: JNK3 AlphaScreen Assay (AID 530; active = well fitted curve in either direction with a large enough effect, not every such curve was filed as active;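 also: kinase came from lysate of stimulated human HepG2 cells; signal reports phosphorylation of biotinylated GST-cJun 1-79 at Ser73 with 10 µM ATP; % is scaled to controls: 0 for no effect and ±100 for the full control effect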). Summed up: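 JNK3 came from HepG2 lysates pre-activated with IL-1beta and TNF-alpha and phosphorylated biotinylated GST-cJun (1-79) at 10 uM ATP, pH 7.6, room temperature. Compounds were titrated. AlphaScreen signal used anti-phospho-cJun (Ser73) antibody.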

For assay [5], the target named is 3',5'-cyclic-AMP phosphodiesterase 4B (Homo sapiens) (UniProt Q07343). Kind of assay: qHTS Assay for Inhibitors of PDE-IV (AID 607; active = well fitted activation curve with a large enough effect in the main read-out, with a control signal flat, not every such curve was filed as active; also: % of control where 0% means no effect). The method, boiled down: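 ACTOne HEK293 cells carry a modified cAMP-gated CNG channel and express endogenous PDE4; plated 1000 cells/well, compounds up to 22.9 uM final. Membrane-potential dye fluorescence (ex 535/em 590) was read; parental cells received 10 uM forskolin + 100 uM RO 20-1724.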

Assay [6] addresses Cytochrome P450 3A4 (Homo sapiens) (UniProt P08684). Description: qHTS Assay for Activators of Cytochrome P450 3A4 (AID 885). Also: nearly all actives have a fitted effect of over 65% in size. The method, boiled down:
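20nM CYP3A4 + 25uM Luciferin-PPXE (=KM), 200mM KPO4; cpd 10 min RT; NADPH regen, 60 min RT; stop w/ detection buffer, 20 min; luminescence. Normalized to 57 uM ketoconazole.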

Assay [7] is described as follows: qHTS Assay for Lipid Storage Modulators (AID 1519; calls by dose curve). Conditions: Drosophila S3 cells, BODIPY lipid droplet/cell ratio, laser cytometry, cells loaded with oleic acid; for activity change, negative = inhibition: at 57.5 µM (top of the series). The method, boiled down: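 Cells seeded at 5,000 per well were treated with compounds over a concentration series and loaded with oleic acid (400 uM, as added). Lipid droplet fluorescence (488 nm excitation, 500-530 nm channel) was read by laser-scanning cytometry and normalized to 20 uM Triacsin C.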

Assay [8] concerns the target Ubiquitin carboxyl-terminal hydrolase 1 (Homo sapiens) (UniProt O94782). Description: Inhibitors of USP1/UAF1: Pilot qHTS (AID 504865).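 Also: rhodamine fluorescence freed from ubiquitin-rhodamine substrate followed over time; top concentration of the series differs between compounds; % is scaled to controls: 0 for no effect and ±100 for the full control effect; nearly all actives have a fitted effect of over 35% in size.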 The method, boiled down:
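Kinetic fluorescence assay: 1nM USP1/UAF1, 15 min compound preincubation, then 150nM Ub-Rho; 480/540 nm.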

Assay [9] has as its target DNA dC->dU-editing enzyme APOBEC-3G (Homo sapiens) (UniProt Q9HC16). Description: qHTS for inhibitors of Vif-A3G interactions: Validation (AID 588379). Also: 0% is about no effect. The method, boiled down: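 HeLa cells stably expressing Vif and A3G-eYFP, 700 cells/well, incubated overnight at 37 deg C, then exposed to compound overnight at 37 deg C. Inhibition of Vif-mediated degradation read as increased yellow fluorescence (Ex 488/Em 500-530) by laser-scanning cytometry.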

For assay [10], the system named is Zika virus NS2B-NS3 protease. Description: Primary screen GU AMC qHTS for Zika virus inhibitors (AID 1347154). Also: nearly all actives have a fitted effect of over 70% in size. Also: potency is read from the fitted curve at half-maximal effect.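 As to activity change, negative = inhibition: 0% = no-inhibitor control and -100% = no-enzyme control.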 The method, boiled down: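 Unlinked Zika NS2B hydrophilic domain/NS3 protease domain noncovalent complex (25 nM final) in 10 mM Tris-HCl pH 8.0, 0.01% Tween 20, with AMC peptide substrate. Fluorescence (ex 340, em 450 nm) change over 15 min, room temperature; percent inhibition fitted to 4-parameter Hill equation.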

The nature of assay [11]: Primary qHTS for small molecule stabilizers of the endoplasmic reticulum resident proteome: Secreted ER Calcium Modulated Protein (SERCaMP) assay (AID 1508630). Also: % is scaled to controls: 0 for no effect and ±100 for the full control effect. The method, boiled down:
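GLuc-SERCaMP-expressing SH-SY5Y cells, pretreated 16 h with compound, are challenged with thapsigargin to empty ER calcium stores; after 4 h, coelenterazine is added directly to the medium and luminescence is imaged.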

Assay [12] in a line: AP1 Signaling Pathway (AID 357; active = well fitted curve in either direction with a large enough effect, not every such curve was filed as active; also: % is scaled to controls: 0 for no effect and ±100 for the full control effect). Conditions: ME-180 AP-1-bla reporter, EGF-induced, beta-lactamase ratio, 5 h; at 38 µM (top of the series). Summed up: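 Read-out was the 460nm/530nm emission ratio (excitation 405nm) after CCF4 loading for 2.5 hours at room temperature. Cells carried an AP-1-driven beta-lactamase reporter, were stimulated with EC50 EGF plus compound for 5 hours, and AC50 values came from titrations.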

For assay [13], the target named is Guanine nucleotide-binding protein G(i) subunit alpha-1 (Homo sapiens) (UniProt P63096). Description: qHTS Assay for Inhibitors of RGS12 GoLoco Motif Activity (Green Fluorophore) (AID 879).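 Also: 0% = labeled peptide with Gαi1 and full inhibition = labeled peptide alone without protein; negative values mean loss of peptide binding seen as reduced polarization.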 The method, boiled down:
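Fluorescence polarization assay: 50 nM Gαi1 with 10 nM FITC-labeled RGS12 GoLoco peptide in 10 mM Tris pH 7.5, 150 mM NaCl, 0.1 mM GDP, 0.05% NP40, 10 min at room temperature with compound.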

Assay [14] in a line: qHTS Assay for Identification of Small Molecule Agonists for Thrombopoietin (TPO) Signaling Pathway (AID 917). Also: % is scaled to controls: 0 for no effect and ±100 for the full control effect. The method, boiled down:
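We measured Glycoprotein IIb promoter–luciferase output in IL-3-starved Ba/F3 murine cells expressing the human TPO receptor after 24 hrs at 37 C with compounds and 26 pM TPO.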

Assay [15] has as its target Pyruvate kinase (Leishmania mexicana) (UniProt Q27686). Description: qHTS Validation Assay for Inhibitors of Leishmania Mexicana Pyruvate Kinase (AID 945).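 Also: 0% = DMSO only neutral control wells.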 The method, boiled down:
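The enzyme is a highly purified E451W mutant of LmPYK used at 0.2 nM. It converts 0.5 mM PEP and 0.1 mM ADP over 1 h at room temperature; product ATP is quantified by luciferase luminescence relative to DMSO controls.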

The target of assay [16] is Pyruvate kinase PKM (Homo sapiens) (UniProt P14618). Description: qHTS Assay for Activators of Human Muscle Pyruvate Kinase (AID 954; active = well fitted curve in the direction sought with a large enough effect, not every such curve was filed as active;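 also: 0% = uninhibited enzyme and -100% = no enzyme or full thiadiazolimine inhibition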). Summed up:
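Luminescence from a luciferase ATP-detection/stop reagent reported PKM2 activity. Reactions contained 0.1 nM purified human enzyme, 0.5 mM PEP, 0.1 mM ADP and 7 mM MgCl2 at pH 7.2, run 1 h at RT.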

Assay [17] deals with alpha-glucosidase (Oryza sativa, rice) (UniProt Q653V4). Kind of assay: Counterscreen for Glucocerebrosidase Inhibitors: qHTS Assay for Rice alpha-Glucosidase at pH 5.0 (AID 997).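 Also: 0% = full activity with enzyme and -100% = basal without enzyme.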 Summed up: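 Rice alpha-glucosidase (4 nM final) with 400 uM 4-methylumbelliferyl-alpha-D-glucopyranoside in citrate buffer pH 5.0, 20 min at room temperature, stopped at pH 10; fluorescence 365/440 nm, compounds 0.7 nM–77 uM, AC50 from Hill fits.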

A short description of assay [18]: NFAT Signaling Pathway (AID 444; active = well fitted curve in either direction with a large enough effect, not every such curve was filed as active). Conditions: Jurkat NFAT-bla M1, carbachol, beta-lactamase ratio, 5 h; at 38 µM (top of the series). The method, boiled down: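 Jurkat cells carrying an NFAT-driven β-lactamase reporter and co-transfected muscarinic M1 receptor were treated with compound plus carbachol (1 uM final, an EC50 level) for 5 h at 37 °C. CCF4 loading followed for 1 h at RT; 460/530 nm ratio gave %activity.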

The nature of assay [19]: Stat Signaling Pathway (AID 446; active = well fitted curve in either direction with a large enough effect, not every such curve was filed as active). The following applies: ME-180 (cervical carcinoma) SIE beta-lactamase reporter, IL-6 stimulated, 5 h; at 38 µM (top of the series). The method, boiled down:
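ME-180 SIE-bla cells; overnight plating; cpd + IL-6 40 pM, 5 h, 37 C; LiveBLAzer 2.5 h RT; 460/530 nm emission ratio. Normalized to 300 pM IL-6 and 125 nM JAK inhibitor controls.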

[20] abbreviates: measured here: cell count channel max response.
[21] abbreviates: measured here: lipid channel max response.

Pyruvate kinase (Leishmania mexicana), sequence (Q27686 2-499 E452W): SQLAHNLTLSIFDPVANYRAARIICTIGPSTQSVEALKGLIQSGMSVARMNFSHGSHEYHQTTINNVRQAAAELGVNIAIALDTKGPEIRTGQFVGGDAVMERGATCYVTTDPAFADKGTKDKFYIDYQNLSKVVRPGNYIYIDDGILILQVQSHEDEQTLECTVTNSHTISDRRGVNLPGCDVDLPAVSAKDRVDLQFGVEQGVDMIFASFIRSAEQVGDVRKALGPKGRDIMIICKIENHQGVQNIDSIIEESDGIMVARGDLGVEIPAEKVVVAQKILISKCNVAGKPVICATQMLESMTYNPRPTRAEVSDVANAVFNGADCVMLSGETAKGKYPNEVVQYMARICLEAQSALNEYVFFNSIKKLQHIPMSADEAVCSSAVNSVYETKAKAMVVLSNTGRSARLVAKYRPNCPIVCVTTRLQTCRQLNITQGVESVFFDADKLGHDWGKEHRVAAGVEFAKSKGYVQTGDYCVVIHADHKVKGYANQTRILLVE
Ubiquitin carboxyl-terminal hydrolase 1 (Homo sapiens), sequence (O94782 whole entry, looked up): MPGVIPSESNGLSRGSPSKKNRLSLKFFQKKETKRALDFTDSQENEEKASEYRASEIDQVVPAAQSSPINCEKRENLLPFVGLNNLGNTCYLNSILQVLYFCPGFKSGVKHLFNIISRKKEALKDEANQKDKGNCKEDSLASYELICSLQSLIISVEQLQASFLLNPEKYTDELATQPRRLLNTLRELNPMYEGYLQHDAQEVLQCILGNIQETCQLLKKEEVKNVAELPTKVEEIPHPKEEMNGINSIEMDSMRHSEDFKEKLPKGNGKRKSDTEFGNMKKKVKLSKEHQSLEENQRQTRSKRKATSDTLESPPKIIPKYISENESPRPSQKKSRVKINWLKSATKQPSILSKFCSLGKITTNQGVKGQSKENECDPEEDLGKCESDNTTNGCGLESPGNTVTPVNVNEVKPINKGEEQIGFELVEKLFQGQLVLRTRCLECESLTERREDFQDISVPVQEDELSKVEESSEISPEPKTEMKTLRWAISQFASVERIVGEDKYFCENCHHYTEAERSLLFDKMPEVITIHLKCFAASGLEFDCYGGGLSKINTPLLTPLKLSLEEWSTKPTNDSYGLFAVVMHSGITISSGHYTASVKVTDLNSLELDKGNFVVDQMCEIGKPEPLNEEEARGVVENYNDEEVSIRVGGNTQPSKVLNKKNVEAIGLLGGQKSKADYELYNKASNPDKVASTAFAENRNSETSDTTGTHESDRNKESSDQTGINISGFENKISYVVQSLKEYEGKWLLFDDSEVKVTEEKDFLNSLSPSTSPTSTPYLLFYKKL
Guanine nucleotide-binding protein G(i) subunit alpha-1 (Homo sapiens), sequence (P63096 whole entry, looked up): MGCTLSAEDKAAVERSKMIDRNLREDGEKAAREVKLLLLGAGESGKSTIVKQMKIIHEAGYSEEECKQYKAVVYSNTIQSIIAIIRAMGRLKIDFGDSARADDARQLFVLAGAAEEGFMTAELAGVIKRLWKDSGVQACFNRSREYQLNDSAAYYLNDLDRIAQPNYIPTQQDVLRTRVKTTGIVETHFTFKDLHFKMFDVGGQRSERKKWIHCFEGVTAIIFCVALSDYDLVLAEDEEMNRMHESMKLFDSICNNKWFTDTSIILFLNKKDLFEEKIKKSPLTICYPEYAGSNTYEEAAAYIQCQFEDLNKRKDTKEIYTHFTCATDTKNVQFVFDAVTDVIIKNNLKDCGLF
Cytochrome P450 1A2 (Homo sapiens), sequence (P05177 whole entry, looked up): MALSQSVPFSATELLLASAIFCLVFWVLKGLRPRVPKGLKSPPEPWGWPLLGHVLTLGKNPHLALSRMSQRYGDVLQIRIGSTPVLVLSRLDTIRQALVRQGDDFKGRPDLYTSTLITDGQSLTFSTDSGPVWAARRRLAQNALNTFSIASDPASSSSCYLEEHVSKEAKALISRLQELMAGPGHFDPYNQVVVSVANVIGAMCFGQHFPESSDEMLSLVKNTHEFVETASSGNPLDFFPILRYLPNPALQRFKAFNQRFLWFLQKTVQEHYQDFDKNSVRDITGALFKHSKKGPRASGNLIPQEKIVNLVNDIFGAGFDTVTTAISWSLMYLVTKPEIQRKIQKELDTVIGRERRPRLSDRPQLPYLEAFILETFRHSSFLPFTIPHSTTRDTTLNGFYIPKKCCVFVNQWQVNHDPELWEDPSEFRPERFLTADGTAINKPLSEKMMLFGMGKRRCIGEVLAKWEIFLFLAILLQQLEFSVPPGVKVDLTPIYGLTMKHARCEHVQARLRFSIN
DNA dC->dU-editing enzyme APOBEC-3G (Homo sapiens), sequence (Q9HC16 whole entry, looked up): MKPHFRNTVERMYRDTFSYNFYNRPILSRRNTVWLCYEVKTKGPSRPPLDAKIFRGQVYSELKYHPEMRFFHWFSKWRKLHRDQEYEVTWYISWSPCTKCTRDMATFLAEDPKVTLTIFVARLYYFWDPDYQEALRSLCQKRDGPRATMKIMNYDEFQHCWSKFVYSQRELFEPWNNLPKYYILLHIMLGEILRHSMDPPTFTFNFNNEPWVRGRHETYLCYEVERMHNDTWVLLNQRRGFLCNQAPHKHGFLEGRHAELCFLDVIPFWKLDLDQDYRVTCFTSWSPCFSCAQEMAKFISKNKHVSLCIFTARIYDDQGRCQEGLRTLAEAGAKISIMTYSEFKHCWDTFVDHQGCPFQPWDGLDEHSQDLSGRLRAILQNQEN
3',5'-cyclic-AMP phosphodiesterase 4B (Homo sapiens), sequence (Q07343 whole entry, looked up): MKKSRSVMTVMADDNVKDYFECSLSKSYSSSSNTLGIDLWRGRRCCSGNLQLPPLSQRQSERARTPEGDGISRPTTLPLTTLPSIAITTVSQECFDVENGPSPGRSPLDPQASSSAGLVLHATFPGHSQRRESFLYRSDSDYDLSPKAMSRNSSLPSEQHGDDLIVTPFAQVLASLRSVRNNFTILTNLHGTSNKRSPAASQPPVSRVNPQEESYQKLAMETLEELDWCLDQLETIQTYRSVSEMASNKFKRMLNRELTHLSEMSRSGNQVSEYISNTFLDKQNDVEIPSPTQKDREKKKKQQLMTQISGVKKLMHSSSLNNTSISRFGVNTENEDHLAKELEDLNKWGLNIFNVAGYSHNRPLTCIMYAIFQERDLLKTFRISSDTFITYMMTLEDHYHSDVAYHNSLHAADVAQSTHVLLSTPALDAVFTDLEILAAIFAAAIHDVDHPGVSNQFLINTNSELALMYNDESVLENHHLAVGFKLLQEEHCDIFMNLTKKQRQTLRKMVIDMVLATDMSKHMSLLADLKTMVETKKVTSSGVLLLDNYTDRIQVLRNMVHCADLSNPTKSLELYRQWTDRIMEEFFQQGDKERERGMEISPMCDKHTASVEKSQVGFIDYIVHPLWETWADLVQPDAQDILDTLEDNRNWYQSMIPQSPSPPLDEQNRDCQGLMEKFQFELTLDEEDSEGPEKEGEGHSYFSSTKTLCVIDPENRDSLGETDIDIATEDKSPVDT
Glucocorticoid receptor (Homo sapiens), sequence (P04150 whole entry, looked up): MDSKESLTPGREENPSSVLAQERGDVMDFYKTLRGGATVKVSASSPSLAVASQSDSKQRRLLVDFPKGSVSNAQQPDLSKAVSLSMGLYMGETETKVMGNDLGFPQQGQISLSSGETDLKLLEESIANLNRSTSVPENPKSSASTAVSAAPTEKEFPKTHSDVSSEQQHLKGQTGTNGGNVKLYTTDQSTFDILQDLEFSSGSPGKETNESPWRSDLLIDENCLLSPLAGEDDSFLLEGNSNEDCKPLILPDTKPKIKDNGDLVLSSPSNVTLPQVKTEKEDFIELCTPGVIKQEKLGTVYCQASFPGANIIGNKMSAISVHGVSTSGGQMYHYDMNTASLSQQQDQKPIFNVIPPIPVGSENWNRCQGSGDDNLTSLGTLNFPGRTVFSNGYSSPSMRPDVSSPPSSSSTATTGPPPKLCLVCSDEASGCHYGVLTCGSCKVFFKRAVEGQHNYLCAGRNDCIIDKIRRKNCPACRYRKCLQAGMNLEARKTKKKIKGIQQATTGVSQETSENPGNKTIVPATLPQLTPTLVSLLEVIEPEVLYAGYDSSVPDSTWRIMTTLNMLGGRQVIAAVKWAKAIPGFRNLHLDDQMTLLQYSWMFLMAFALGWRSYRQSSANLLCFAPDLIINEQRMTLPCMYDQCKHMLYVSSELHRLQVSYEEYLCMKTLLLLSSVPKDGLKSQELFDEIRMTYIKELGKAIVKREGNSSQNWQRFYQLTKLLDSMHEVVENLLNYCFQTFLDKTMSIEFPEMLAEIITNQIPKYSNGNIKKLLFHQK
Pyruvate kinase PKM (Homo sapiens), sequence (P14618 whole entry, looked up): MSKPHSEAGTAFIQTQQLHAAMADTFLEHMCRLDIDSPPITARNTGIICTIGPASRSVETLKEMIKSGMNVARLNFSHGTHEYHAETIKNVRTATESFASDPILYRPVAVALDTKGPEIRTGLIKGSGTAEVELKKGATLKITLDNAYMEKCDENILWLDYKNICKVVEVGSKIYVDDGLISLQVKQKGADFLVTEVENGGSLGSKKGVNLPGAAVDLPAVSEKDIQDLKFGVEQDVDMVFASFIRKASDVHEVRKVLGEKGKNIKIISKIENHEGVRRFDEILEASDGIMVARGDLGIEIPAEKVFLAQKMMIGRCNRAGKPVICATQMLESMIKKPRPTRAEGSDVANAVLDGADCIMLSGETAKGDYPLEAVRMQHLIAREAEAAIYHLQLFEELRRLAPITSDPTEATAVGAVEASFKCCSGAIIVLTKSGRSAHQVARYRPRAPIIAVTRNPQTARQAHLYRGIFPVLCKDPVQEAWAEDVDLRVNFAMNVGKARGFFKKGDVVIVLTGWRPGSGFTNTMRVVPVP

On to `C1=C(CN2CCOCC2)COc2c1cccc2OC[C@@H]1CNCCO1`, for which the Potency was 12.6 µM (active) in assay [1], > 46 µM (inactive) in assay [2] and > 46 µM (inactive) in assay [3]. Also, the Potency entry in [4], in assay [5], in assay [6], in [8], in assay [9] and in [10] was “inactive” throughout. Also, the Potency entry in assay [11] was “inactive”. Besides, the activity change, negative = inhibition in assay [7] was 0.797% (inactive). The max response in [7] (setting [20]) is 5.43%; in assay [7] (setting [21]), 3.99%.
`CC(C)(C)NC[C@H](O)COc1cccc2[nH]c(=O)[nH]c12`: the activity change, negative = inhibition in [12] was -7.21% (inactive); in assay [7] it was -4.86% (inactive). For the same compound, the Potency entry in assay [1], in assay [4], in [5], in [14], in assay [15] and in assay [9] was “inactive” throughout. The Potency result in assay [10] and in [11] was “inactive” each time. Also, the Potency in [2] and in assay [3] was > 46 µM (inactive) in each case. In addition, the result in assay [13], in [16] and in assay [17] was inactive. Also, the results for the max response in assay [7] (setting [20]) and in assay [7] (setting [21]) were -1.97% and -5.55%, respectively.
Turning to `N[C@@]1(C(=O)O)CN[C@H](C(=O)O)C1`, the Potency in assay [1] was 31.6 µM (active); in assay [2], > 46 µM (inactive); in assay [3], > 46 µM (inactive). Further, the Potency result in assay [4], in assay [5], in assay [9], in [10] and in assay [11] was “inactive” in each case. For the same compound, the activity change, negative = inhibition in [7] is -1.74% (inactive). For the same compound, the figures for the max response in assay [7] (setting [20]) and in [7] (setting [21]) were 0.388% and -1.87%, respectively.
Take `CC(N)=NCCCC[C@H](N)C(=O)O`: the activity change, negative = inhibition is -1.14% (inactive) in [12], -3.86% (inactive) in [18] and -4.89% (inactive) in assay [7]. Moreover, the Potency entry was “inactive and 39.8 µM (active)” in assay [1]; > 46 µM (inactive) in assay [2]; > 46 µM (inactive) in assay [3]. Moreover, in [19], the activity, negative = inhibition is -14% (inactive). Further, the Potency entry in assay [4], in assay [5], in assay [14], in assay [15], in [8] and in assay [9] was “inactive” each time. The Potency result in [10] and in assay [11] was “inactive” throughout. Besides, in assay [13], the call was inactive. In addition, the max response in [7] (setting [20]) was -8.18%; in [7] (setting [21]), -10.8%.
Regarding `C[C@@](N)(C(=O)O)c1ccc(C(=O)O)cc1`, the activity change, negative = inhibition in assay [12] was 2.6% (inactive); in [18] it was 6.09% (inactive); in assay [7] it was -1.38% (inactive) and 3.86% (inactive). In addition, the Potency entry in assay [1], in assay [4], in assay [5], in assay [14], in assay [15] and in assay [9] was “inactive” each time. Besides, the Potency result in [10] and in [11] was “inactive” throughout. Also, in [19], the activity, negative = inhibition was 4.5% (inactive). In addition, the Potency in assay [2] and in assay [3] was > 46 µM (inactive) in each case. The compound was called inactive in [13], in assay [16] and in assay [17]. For the same compound, the max response is -12.7% and -2.32% in [7] (setting [20]); -13.1% and 2.03% in assay [7] (setting [21]).
`N[C@H](C(=O)O)c1ccc(C(=O)O)c(O)c1`: the Potency result in [1], in assay [4], in assay [5], in [8], in assay [9] and in assay [11] was “inactive” each time. Further, the Potency in assay [2] is > 46 µM (inactive); in assay [3], > 46 µM (inactive); in [10] it was 26.7 µM (active). Further, the activity change, negative = inhibition in assay [7] was 2.68% (inactive). In addition, the figures for the max response in assay [7] (setting [20]) and in [7] (setting [21]) were -19.5% and -17.3%, respectively.
